nsP2pro inh = CHIKV nsP2 protease inhibition, primary qHTS. FRET peptide cleavage, nsP2pro, fluorescence 1 h. Potency, µM (series often up to 24.9 µM), actives largely listed as inhibitors. hit rate 1.1% among 31,000. AID 1964107; note: nearly all actives have a fitted effect of over 60% in size
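Purified recombinant nsP2pro (150 nM final) in 10 mM Tris-HCl pH 8.0 with 0.01% Tween 20 was preincubated 15 min at room temperature with compound (7 concentrations, up to 25 uM). FRET peptide 2 substrate (2.5 uM final) was then added; fluorescence was read after 1 h.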
nsP2 cell sec = cell-based CHIKV nsP2 protease inhibition, secondary; cell-based CHIKV nsP2 protease reporter assay; shares compounds with nsP2pro inh; Potency, µM (highest dose often 51.1 µM), usual class: inhibitors; AID 1964100; hit rate 10% among 450; note: nearly all actives have a fitted effect of over 70% in size
NSP2 full ctr = inhibits full-length CHIKV NSP2 enzyme. shares compounds with nsP2pro inh. Full-length CHIKV NSP2 protease enzymatic counterscreen. Potency, µM (titrated, usually from 50.7 µM), actives largely listed as inhibitors. hit rate 39% among 410. AID 1964101; note: nearly all actives have a fitted effect of over 65% in size
Furin counter = selectivity counter-screen for CHIKV nsP2 protease inhibitors: human furin | Potency, µM (top dose mostly 50.6 µM), hits mostly inhibitors | AID 1964102 | hit rate 6% among 410 | shares compounds with nsP2pro inh | Recombinant human furin enzymatic counterscreen, fluorogenic substrate
nsP2 NS23 pep = selectivity test for CHIKV nsP2 protease inhibitors: endogenous NS2/3 peptide; shares compounds with nsP2pro inh; Purified CHIKV nsP2 protease, endogenous NS2/3 peptide cleavage; Potency, µM (series often up to 51 µM), usual class: inhibitors; hit rate 34% among 410; note: nearly all actives have a fitted effect of over 55% in size
Papain counter = papain protease inhibition, counterscreen for nsP2pro inhibitors; shares compounds with nsP2pro inh; hit rate 5% among 410; AID 1964104; Potency, µM (doses to about 51 µM), hits mostly inhibitors; purified papain protease activity, enzymatic inhibition
Target sequence (P00784 whole entry, looked up): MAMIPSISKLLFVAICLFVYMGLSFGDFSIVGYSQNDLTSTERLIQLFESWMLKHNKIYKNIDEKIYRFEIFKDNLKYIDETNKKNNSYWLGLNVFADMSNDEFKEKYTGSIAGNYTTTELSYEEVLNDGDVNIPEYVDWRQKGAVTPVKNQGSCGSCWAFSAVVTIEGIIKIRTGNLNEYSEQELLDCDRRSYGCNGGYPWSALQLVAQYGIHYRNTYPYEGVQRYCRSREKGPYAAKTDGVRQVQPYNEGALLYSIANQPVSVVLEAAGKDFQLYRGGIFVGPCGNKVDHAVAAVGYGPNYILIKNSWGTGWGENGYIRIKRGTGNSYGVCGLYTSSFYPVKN
nsP2pro conf qHTS = confirmation of CHIKV nsP2 protease inhibitors. shares compounds with nsP2pro inh. CHIKV nsP2 protease enzymatic activity, qHTS. Potency, µM (highest dose often 25.5 µM), usual class: inhibitors. hit rate 43% among 410. AID 1964105; note: nearly all actives have a fitted effect of over 75% in size
HCV NS3 4A cs = HCV NS3/4A protease inhibition, counterscreen; shares compounds with nsP2pro inh; HCV NS3/4A protease biochemical counterscreen; Potency, µM (top dose mostly 50.9 µM), hits mostly inhibitors; hit rate 20% among 410; AID 1964106; note: nearly all actives have a fitted effect of over 55% in size
A number is an active result; 0 = inactive; ? = inconclusive; - = not tested or not shown; ! = a repeat was not active; [ ] = remark or other dose. Many of the other results were omitted from the sample, so hits are more common in it than they were. Calls come from the whole dose curve.

SMILES	nsP2pro inh	others
Cc1occc1-c1ccc2ncnc(NCCc3cnc[nH]3)c2c1	0
COc1ccc2cc(C(=O)N3C[C@@H](CO)[C@H](c4ccccn4)C3)[nH]c2c1	0
CCC(C)NC(=O)Cn1nc2n(c1=O)CCCCC2 (stereo not drawn)	0
CN1CCN(c2ncc3c(n2)CCN(Cc2ccc(Br)s2)C3)CC1	?	nsP2 cell sec=?;NSP2 full ctr=18µM;Furin counter=0;nsP2 NS23 pep=?;Papain counter=0;nsP2pro conf qHTS=?;HCV NS3 4A cs=12µM
CCOC(=O)C1CCN(C(=O)Cn2ncc3c4ccccc4n(C)c3c2=O)CC1	0
CCN(CC)C(=S)SSC(=S)N(CC)CC	2.48µM!	nsP2 cell sec=12.6µM;NSP2 full ctr=14.6µM;Furin counter=0;nsP2 NS23 pep=9.19µM;Papain counter=?;nsP2pro conf qHTS=1.79µM;HCV NS3 4A cs=?
COc1cc2c(cc1OC)/C(=C/c1ccc(O)cc1)C(=O)N2	0
COc1cccc(-c2ccc(CN3CCCC(N[S+](=O)([O-])c4c(C)noc4C)C3)cc2)c1 (stereo not drawn)	0
COc1ccc(-n2nc(C(=O)O)c(=O)n(C)c2=O)cc1	0
Cc1ccccc1Cn1c(C(=O)O)c(CNCc2cccc(F)c2)c2ccccc21	0
COc1ccc(-c2ccc3nc(-c4ccc(F)c(F)c4)oc3c2)c(OC)c1OC	0
O=C(O)c1cc(O)c2c(c1)[O][Bi][O]2	0[0.199 µM]
C=CCc1cc(OC)c(OC(C)C(O)c2ccc(O)c(OC)c2)c(OC)c1 (stereo not drawn)	0
O=C1Nc2ccccc2C12CN(Cc1ccc(C(F)(F)F)cc1)C2	0
Cn1nnnc1Sc1ncnc2scc(I)c12	2.24µM	nsP2 cell sec=7.3µM;NSP2 full ctr=0;Furin counter=0;nsP2 NS23 pep=0;Papain counter=0;nsP2pro conf qHTS=0;HCV NS3 4A cs=?
CNC(C)CC1CCCC1 (stereo not drawn)	0
Cc1cc(C)nc(NC(=S)N2CCN(c3ncccn3)CC2)c1	0
Brc1ccc(CN2CCc3nc(Nc4ccccc4)ncc3C2)s1	?	nsP2 cell sec=0;NSP2 full ctr=0;Furin counter=0;nsP2 NS23 pep=0;Papain counter=0;nsP2pro conf qHTS=0;HCV NS3 4A cs=0
COC(=O)c1cc(CN2CCN(C(=N)N)CC2)cc(C(=O)N2CCN(C(=O)c3ccc(C(=N)N)cc3)CC2)c1	?	nsP2 cell sec=0;NSP2 full ctr=14.6µM;Furin counter=9.19µM;nsP2 NS23 pep=?;Papain counter=?;nsP2pro conf qHTS=?;HCV NS3 4A cs=0
Cc1ccc(CN(C)c2ncnc3ccc(-c4ccc(C(=O)O)o4)cc23)o1	0
CCN(CC)C(=O)[C@@H]1CCC[C@@H](NC(C)=O)CN(C)C(=O)C1	0
O=C(/C=C/c1ccc(O)c(O)c1)O[C@@H]1CC(O)(C(=O)O)C[C@@H](OC(=O)/C=C/c2ccc(O)c(O)c2)C1O (stereo partly drawn)	0
Cc1ncc(CSSCc2cnc(C)c(O)c2CO)c(CO)c1O	0
CCNC(=O)c1ccc(-c2ccc3ncnc(NCc4ccc(C)o4)c3c2)o1	0
Cc1ncc(CO)c(C=O)c1O	0
SMILES	nsP2pro inh	others
CC(C)=CCC1=C(O)c2ccccc2C(=O)C1=O	?	nsP2 cell sec=?;NSP2 full ctr=?;Furin counter=0;nsP2 NS23 pep=?;Papain counter=0;nsP2pro conf qHTS=0;HCV NS3 4A cs=0
COc1ccccc1OC1(C(=O)O)CCN(Cc2cccnc2)CC1	0
COc1cc(C(=O)O)ccc1OC1OC(CO)C(O)C(O)C1O (stereo not drawn)	0
CC(C)=CCC[C@](C)(O[C@@H]1O[C@H](CO)[C@@H](O)[C@H](O)[C@H]1O)[C@H]1CC[C@]2(C)[C@@H]1[C@H](O)C[C@@H]1[C@@]3(C)CC[C@H](O[C@@H]4O[C@H](CO)[C@@H](O)[C@H](O)[C@H]4O[C@@H]4O[C@H](CO)[C@@H](O)[C@H](O)[C@H]4O)C(C)(C)[C@@H]3CC[C@]12C	0
CC(C)(C)OC(=O)N1CCN(c2ccc(NCc3cnc(-c4ccc(C#N)cc4)o3)cc2)CC1	0
CC(C)n1cc(-c2ccc(Oc3ccccc3)cc2)c2c(N)ncnc21	0
Cc1nnc(Nc2sc3c(c2-c2nc4ccccc4s2)CCNC3)o1	0
COc1cc(C(=O)O)cc(OC)c1O	?	nsP2 cell sec=0;NSP2 full ctr=?;Furin counter=0;nsP2 NS23 pep=0;Papain counter=0;nsP2pro conf qHTS=0;HCV NS3 4A cs=0
Cc1nn(C)cc1S(=O)(=O)NC(=O)c1ccc(-n2ccc(OCC(C)(C)C(F)(F)F)n2)nc1N1C[C@@H](C)CC1(C)C	0
COc1ccccc1C(=O)Nc1nc(-c2ccccc2)cs1	0
Cc1cc(C[C@@H]2COC[C@@H]2NC(=O)CCc2nc(-c3ccco3)no2)on1	0
CN(CCC1CCCO1)c1ncnc2ccc(-c3ccc4c(c3)OCO4)cc12 (stereo not drawn)	0
COc1cccc(CN2CCC3(CC2)COc2ccccc2CN3)c1	0
CC(=O)NCC(=O)N1[C@@H]2CC[C@H]1c1ccc(Nc3ncc(C(F)(F)F)c(NC4CCC4)n3)cc12	-	nsP2 cell sec=0;NSP2 full ctr=?;Furin counter=0;nsP2 NS23 pep=0;Papain counter=?;nsP2pro conf qHTS=?;HCV NS3 4A cs=0
COc1ccc(C2CC(=O)c3c(O)cc(OC4OC(CO)C(O)C(O)C4OC4OC(C)C(O)C(O)C4O)cc3O2)cc1O (stereo not drawn)	0
CCCNC(=O)CN1CCN(c2ccc(NC(=O)c3ccc(OC)cc3)cc2C(=O)O)CC1	4.5µM	nsP2 cell sec=?;NSP2 full ctr=4.1µM;Furin counter=?;nsP2 NS23 pep=13µM;Papain counter=0;nsP2pro conf qHTS=7.1µM;HCV NS3 4A cs=2.9µM
Cc1ccc(C(=O)Nc2noc3ccccc23)cc1	0
CC(=O)[O][Hg][c]1ccccc1	1.24µM	nsP2 cell sec=1.26µM;NSP2 full ctr=1.83µM;Furin counter=1.16µM;nsP2 NS23 pep=4.61µM;Papain counter=0;nsP2pro conf qHTS=0.356µM;HCV NS3 4A cs=?
COc1ccc(NS(=O)(=O)c2ccc(N)cc2)nn1	0
CC1=CC(=O)[C@]2(O[C@@H]3O[C@@H](C)[C@H](O)[C@@H](O)[C@H]3O)C=CO[C@@H](O[C@@H]3O[C@H](CO)[C@@H](O)[C@H](O)[C@H]3O)[C@H]12	0
Cc1ccc(S(=O)(=O)Nc2cnccc2C(=O)Nc2nc(C(=O)O)cs2)cc1	0
CC1CCCC(C)N1C(=O)c1ccc2nc(-c3cccnc3)oc2c1 (stereo not drawn)	0
COCOC1CCC(C(=O)Nc2ccc([S+](=O)([O-])Nc3nccs3)cc2)CC1 (stereo not drawn)	0
CC[C@H](C)/C=C(C)/C=C/C1=CC2=CC(=O)[C@]3(C)OC(=O)[C@@H](C(C)=O)[C@@H]3C2=CO1	?	nsP2 cell sec=0;NSP2 full ctr=?;Furin counter=0;nsP2 NS23 pep=?;Papain counter=0;nsP2pro conf qHTS=?;HCV NS3 4A cs=0
CN(C)C/C=C/C(=O)Nc1cccc(C(OCCN2CCCCC2)c2cc3nccc(C(=O)O)c3s2)c1 (stereo not drawn)	0
Nc1cc(-c2ccncc2)c[nH]c1=O	3.5µM	nsP2 cell sec=0;NSP2 full ctr=?;Furin counter=0;nsP2 NS23 pep=?;Papain counter=0;nsP2pro conf qHTS=?;HCV NS3 4A cs=0

Screens as filed in PubChem BioAssay.
